In PubChem BioAssay one finds composite z-score and z-score data, which are given here for 17 compounds.

In assay [1] the test system is Plasmodium falciparum Sir2 (PF13_0152, Sir2A). Description: pfSir2 binders on small-molecule microarrays, primary screen, biochemical, small-molecule microarray, 635 nm fluorescence (AID 1098).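 Note: score merges spot fluorescence intensity with its signal-to-noise ratio.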 To be noted: small-molecule microarray binding, fluorescence 635 nm; higher = more signal.
Assay [2] in a line: small-molecule microarray binders of probe aDKK1, primary screen, biochemical, biotinylated probe, 635/667 nm fluorescence (AID 1099).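 Note: score merges 667nm spot fluorescence with signal to noise across triplicate slides; reference of the scale not given here.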 The following applies: higher = more signal.
Assay [3] in a line: small-molecule microarray binders of probe aCHRDL2, primary screen, biochemical, biotinylated probe, 635/667 nm fluorescence (AID 1100). To be noted: higher = more signal.
Assay [4] can be described thus: splicing luciferase reporter signal modulators, primary screen, spliceosome inhibition project, cell-based, HEK293, splice +/- reporter (AID 1101).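 Note: HEK293 cells carrying a splicing-competent luciferase reporter gene; test concentration not given here.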 The following applies: luminescence, 24 h, higher = more signal, called active from +8 up or from −8 down. A general note: In a reporter assay the amount or activity of a reporter protein is the signal.
Assay [5] has as its target Fibroblast growth factor 10 (Homo sapiens) (UniProt O15520). Description: FGF10 binders on small-molecule microarrays, primary screen, biochemical, small-molecule microarray, 635 nm fluorescence (AID 1102). The following applies: FGF10 binding, fluorescence 635 nm, higher = more signal.
For assay [6], the system named is glycogen synthase kinase-3 (GSK3A per assay name; protocol says GSK3B). Description: GSK3 binders on small-molecule microarrays, primary screen, biochemical, small-molecule microarray, 635 nm fluorescence, GSK3A (AID 1103). Note: the record names both GSK3A and GSK3B. To be noted: small-molecule microarray binding, fluorescence 635 nm; higher = more signal.
For assay [7], the target named is Epidermal growth factor receptor (Homo sapiens) (UniProt P00533). The assay can be described thus: EGFR binders on small-molecule microarrays, primary screen, biochemical, small-molecule microarray, 635 nm fluorescence (AID 1104).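 Note: score merges 667 nm emission intensity with spot signal to noise over triplicate slides.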 The following applies: EGFR binding, higher = more signal.
For assay [8], the target named is Follistatin-related protein 3 (Homo sapiens) (UniProt O95633). Description: FSTL3 binders on small-molecule microarrays, primary screen, biochemical, small-molecule microarray, 635 nm fluorescence (AID 1105).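 Note: score merges emission near 667 nm and signal to noise per printed spot across three slides.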 To be noted: FSTL3 binding, higher = more signal.
In assay [9] the target is Dickkopf-related protein 1 (Homo sapiens) (UniProt O94907). The assay can be described thus: DKK1 binders on small-molecule microarrays, primary screen, biochemical, small-molecule microarray, 635 nm fluorescence scan (AID 1106).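 Note: score merges emission near 667 nm with signal to noise over three replicate slides.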 The following applies: DKK1 binding, higher = more signal.
For assay [10], the system named is Inhibin beta A chain (activin A). The assay can be described thus: INHBA (activin A) binders on microarrays, primary screen, biochemical, small-molecule microarray, 635 nm fluorescence scan (AID 1107).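 Note: mouse activin A protein probed at 4.33 µg/mL on printed slides; score merges bound-protein fluorescence near 667 nm with spot signal-to-noise.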 To be noted: small-molecule microarray binding, higher = more signal.

The source made the active and inactive calls.

Dickkopf-related protein 1 (Homo sapiens), sequence (O94907 whole entry, looked up): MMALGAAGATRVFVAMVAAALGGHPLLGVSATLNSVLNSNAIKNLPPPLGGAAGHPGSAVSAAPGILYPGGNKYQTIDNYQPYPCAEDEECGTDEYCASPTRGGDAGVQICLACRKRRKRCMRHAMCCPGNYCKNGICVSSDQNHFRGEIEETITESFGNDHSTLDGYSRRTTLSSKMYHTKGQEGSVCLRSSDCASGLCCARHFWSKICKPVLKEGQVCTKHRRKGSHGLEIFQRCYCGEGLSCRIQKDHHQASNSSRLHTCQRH
Follistatin-related protein 3 (Homo sapiens), sequence (O95633 whole entry, looked up): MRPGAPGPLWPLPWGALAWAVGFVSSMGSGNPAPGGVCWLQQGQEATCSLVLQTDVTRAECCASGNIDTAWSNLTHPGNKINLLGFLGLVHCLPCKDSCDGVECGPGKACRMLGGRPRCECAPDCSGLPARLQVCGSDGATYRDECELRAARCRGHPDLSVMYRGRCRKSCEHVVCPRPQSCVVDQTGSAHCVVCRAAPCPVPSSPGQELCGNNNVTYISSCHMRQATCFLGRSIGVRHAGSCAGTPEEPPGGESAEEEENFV
Fibroblast growth factor 10 (Homo sapiens), sequence (O15520 whole entry, looked up): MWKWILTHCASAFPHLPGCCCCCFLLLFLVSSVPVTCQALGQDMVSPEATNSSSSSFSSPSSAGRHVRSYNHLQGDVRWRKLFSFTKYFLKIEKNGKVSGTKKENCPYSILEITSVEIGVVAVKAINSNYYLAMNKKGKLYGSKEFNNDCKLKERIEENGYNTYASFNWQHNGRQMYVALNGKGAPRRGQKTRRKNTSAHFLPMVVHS
Epidermal growth factor receptor (Homo sapiens), sequence (P00533 whole entry, looked up): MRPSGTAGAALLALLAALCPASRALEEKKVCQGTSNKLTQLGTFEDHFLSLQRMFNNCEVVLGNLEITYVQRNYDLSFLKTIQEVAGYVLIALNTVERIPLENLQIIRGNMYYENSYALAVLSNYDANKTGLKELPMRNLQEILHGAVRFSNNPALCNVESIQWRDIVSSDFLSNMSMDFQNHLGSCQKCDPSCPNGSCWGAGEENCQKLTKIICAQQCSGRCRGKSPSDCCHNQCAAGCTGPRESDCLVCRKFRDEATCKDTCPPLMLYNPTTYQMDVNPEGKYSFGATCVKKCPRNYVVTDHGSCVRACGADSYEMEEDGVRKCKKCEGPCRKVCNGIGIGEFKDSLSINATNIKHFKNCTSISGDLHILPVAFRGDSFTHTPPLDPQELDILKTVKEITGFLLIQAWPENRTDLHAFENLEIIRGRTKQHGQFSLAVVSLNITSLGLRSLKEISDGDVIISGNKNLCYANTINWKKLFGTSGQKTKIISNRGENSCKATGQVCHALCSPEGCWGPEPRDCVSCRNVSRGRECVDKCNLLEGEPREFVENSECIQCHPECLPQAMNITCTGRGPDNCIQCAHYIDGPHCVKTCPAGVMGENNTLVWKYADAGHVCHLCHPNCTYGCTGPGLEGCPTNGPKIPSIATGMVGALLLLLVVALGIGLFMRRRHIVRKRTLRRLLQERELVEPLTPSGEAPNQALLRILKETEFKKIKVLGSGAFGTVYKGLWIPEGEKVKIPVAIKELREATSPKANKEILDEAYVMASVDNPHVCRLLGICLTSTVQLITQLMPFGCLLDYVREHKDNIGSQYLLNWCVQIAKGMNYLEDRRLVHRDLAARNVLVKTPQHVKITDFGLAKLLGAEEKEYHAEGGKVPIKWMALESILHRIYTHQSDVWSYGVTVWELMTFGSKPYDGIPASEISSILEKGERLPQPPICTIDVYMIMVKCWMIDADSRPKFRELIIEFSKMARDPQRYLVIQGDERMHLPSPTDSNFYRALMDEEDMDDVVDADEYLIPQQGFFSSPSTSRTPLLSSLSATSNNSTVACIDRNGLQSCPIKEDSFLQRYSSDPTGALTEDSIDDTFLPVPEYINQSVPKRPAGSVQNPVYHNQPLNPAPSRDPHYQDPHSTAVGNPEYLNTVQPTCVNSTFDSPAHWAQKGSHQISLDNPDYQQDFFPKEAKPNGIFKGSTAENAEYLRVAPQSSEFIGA

With `CCCCC(=C=CC[C@H](O)c1cccc(OCCO)c1)C[C@H](O)c1ccccn1`, the composite z-score was 0.827 in [1]; -0.218 in assay [2]; -0.302 in assay [3]; 0.453 in [5]; -0.364 in [6]; 0.0715 in [7]. Further, the composite z-score in assay [8] worked out at 0.0048; in assay [9] it was 0.296; in assay [10], 0.434. Further, the z-score in assay [4] was -2.17 (inactive).
In the case of `COC(=O)c1c(CC[C@@H](CO)NC(=O)N[C@H](Cc2ccccc2)Cn2cc(-c3ccccn3)nn2)oc(C(C)=O)c1C(=O)OC`, the composite z-score in assay [1] was 1.48; in [2], -0.123; in assay [3] it was -0.379; in [5] it was 0.384; in assay [6], 0.17; in [7], -0.371. Besides, the composite z-score was -0.15 in [8], -0.328 in assay [9] and -0.285 in [10]. Further, the z-score in assay [4] is 1.01 (inactive).
On to `CC(C)CNC(=O)[C@@]1(Cc2ccccc2I)c2ccccc2C(=O)N(Cc2ccccc2C(F)(F)F)[C@H]1c1ccc(CO)cc1`, for which the composite z-score in assay [1] was -0.164; in assay [2], 0.104; in assay [3], 0.836; in assay [5], 0.122; in assay [6], -0.95; in [7], -1.17. Besides, the composite z-score in [8] is -0.978; in assay [9] it was -0.822; in assay [10] it was 0.598. In addition, in [4], the z-score was 0.368 (inactive).
As for `O=C1NC(=O)C2C1C=CC(C(O)c1ccc(I)cc1)N2Nc1ccc(Cl)cc1Cl` (stereo not given), the composite z-score is 1.03 in assay [1]; 0.418 in [2]; 1.08 in assay [3]; 0.41 in assay [5]; 0.782 in assay [6]; -0.079 in [7]. The values for the composite z-score in [8], in [9] and in assay [10] were 0.425, -0.235 and 0.871, respectively. Moreover, in assay [4], the z-score is -1.09 (inactive).
With `COc1ccc(C(O)C2C=CC3C(=O)N(C)C(=O)C3N2N(c2ccccc2)c2ccccc2)c2ccccc12` (stereo not given), the composite z-score in assay [1] is 1.42; in assay [2] it was 0.464; in [3], 1.04; in assay [5] it was 0.784; in assay [6] it was -0.16; in [7] it was 0.23. In addition, the composite z-score turned out to be 1.19 in assay [8], 0.569 in assay [9] and 1.13 in assay [10]. Besides, in [4], the z-score was 1.04 (inactive).
As for `O=C1OCC=C[C@H]2OC34C=CCN(CCN5CCOCC5)C(=O)[C@H]3N(CCO)C(=O)[C@@H]4[C@@H]12` (stereo not given in full), the composite z-score in assay [1] was 1.47; in assay [2], -0.0283; in [3], -0.224; in assay [5], -0.787; in assay [6], 0.0559; in assay [7], -0.14. Further, the composite z-score in [8] was 0.241; in assay [9] it was -0.0563; in [10] it was 0.0758. For the same compound, the z-score in assay [4] is 0.308 (inactive).
For the compound `CCCCC(O)C1C=CC2C(=O)N(C)C(=O)C2N1N1CCCCC1` (stereo not given), the composite z-score in assay [1] is 0.933; in assay [2] it was 0.945; in [3], 0.743; in assay [5], 0.546; in assay [6] it was -0.0038; in [7] it was 0.229. In addition, the composite z-score in assay [8] was found to be 0.574; in [9], 0.0003; in assay [10] it was 1.42. Besides, the z-score in assay [4] is 0.871 (inactive).
As for `CCCC1(C(=O)OC)C=C2C(=C(c3ccccc3)C(=O)C2C)CN1` (stereo not given), the composite z-score in [1] was -0.495; in [2] it was 0.717; in assay [3], 1.16; in assay [5], -0.157; in [6], -0.636; in assay [7] it was -0.278. Further, the results for the composite z-score in assay [8], in assay [9] and in assay [10] were -0.0458, -0.704 and 1.44, respectively. In assay [4], the z-score is -1.14 (inactive).
For `CCCCCCc1nc(-c2ccc(-c3ccc(Cl)c(Cl)c3)o2)c(C)c2c1[Si](C(C)C)(C(C)C)OC2`, the composite z-score in [1] is -0.0921; in assay [2], -0.233; in assay [3], -0.102; in [5] it was -0.57; in assay [6], -0.555; in [7], -0.648. Moreover, the results for the composite z-score in [8], in [9] and in [10] were -0.374, -0.446 and 0.375, respectively. In addition, the z-score in assay [4] is -1.62 (inactive).
For the compound `NC(=O)[C@@H]1[C@H]2C(=O)O[C@H](c3ccccc3)[C@H](c3ccccc3)N2[C@H](c2ccc(OCCO)cc2)[C@@]12C(=O)Nc1ccc(C#CC3=CCCCC3)cc12`, the composite z-score in assay [1] was 1.36; in assay [2], -0.134; in assay [3], -0.233; in [5], 1.21; in [6], 1.32; in [7], 0.544. Besides, the composite z-score in assay [8] stood at 0.588; in [9] it was 0.372; in [10] it was 0.357. In [4], the z-score is -0.857 (inactive).
Take `NCCCCCCNC(=O)[C@H]1C[C@H]2C(=O)N[C@@H](Cc3ccccc3)C(=O)N2[C@H]1c1cccc(OCCO)c1`: the composite z-score in [1] worked out at 0.809; in [2], 0.682; in assay [3], 0.713; in assay [5], 0.324; in [6], 0.0638; in assay [7] it was 0.13. The composite z-score in [8] is 0.362; in assay [9] it was -0.0608; in assay [10], 0.101. Further, in assay [4], the z-score is -0.895 (inactive).
Turning to `CC[C@@H]1C=C(C(=O)O)[C@H](c2ccc(C)cc2)N1S(=O)(=O)c1ccc(C)cc1`, the composite z-score in assay [1] is 0.66; in assay [2] it was 0.0882; in [3], 0.335; in assay [5], 0.227; in assay [6], 0.745; in [7] it was -0.0708. For the same compound, the values for the composite z-score in assay [8], in assay [9] and in [10] were 0.534, -0.357 and 0.236, respectively. Further, in assay [4], the z-score is 0.243 (inactive).
For the compound `O=C1O[C@H](c2ccccc2)[C@H](c2ccccc2)N2[C@H]1[C@@H](C(=O)NC[C@H](O)c1ccccc1)[C@]1(C(=O)Nc3ccccc31)[C@H]2c1ccc(O)cc1`, the composite z-score in assay [1] is 0.758; in assay [2] it was -0.0713; in assay [3] it was 0.489; in assay [5] it was 1.3; in assay [6], 0.476; in [7], 0.555. Also, the composite z-score was 0.749 in assay [8], 0.964 in [9] and -1.04 in assay [10]. The z-score in assay [4] was -0.4 (inactive).
Consider `C=CCN(Cc1ccccc1)C(=O)C(c1cccs1)N(C(=O)/C=C\C(=O)O)c1ccc(CCOCCO)cc1` (stereo not given), for which the composite z-score in assay [1] was 1.33; in assay [2], -0.291; in assay [3] it was 0.486; in [5], -2.15; in assay [6], -1.28; in [7] it was -1.43. Besides, the composite z-score was -1.27 in [8], -2.18 in assay [9] and -0.753 in assay [10]. Moreover, the z-score in assay [4] was -1.2 (inactive).
On to `CCCCN1CC=CC23O[C@@H]4C=CCCOC(=O)C4[C@H]2C(=O)N(CCCCCO)[C@@H]3C1=O` (stereo not given in full), for which the composite z-score is 1.2 in assay [1]; -0.359 in [2]; 0.413 in [3]; -1.1 in assay [5]; -0.649 in assay [6]; -0.95 in assay [7]. For the same compound, the results for the composite z-score in [8], in [9] and in assay [10] were -1.15, -0.787 and 0.26, respectively. Also, in assay [4], the z-score was -0.268 (inactive).
With `CC(C)NC(=O)[C@@]1(Cc2ccccc2I)c2ccccc2C(=O)N(Cc2ccccc2Cl)[C@H]1c1ccc(CO)cc1`, the composite z-score in assay [1] was 0.972; in [2], 0.13; in assay [3] it was 0.156; in assay [5], 1.1; in assay [6], 1.16; in assay [7], 0.355. The results for the composite z-score in [8], in assay [9] and in [10] were 0.575, 0.533 and 0.529, respectively. Further, the z-score in assay [4] is -0.833 (inactive).
Turning to `CCOC(=O)C1=CC[C@H]2C(=O)N(c3ccccc3)C(=O)[C@@H]12`, the composite z-score stood at 1.67 in assay [1]; 0.143 in [2]; 0.0364 in assay [3]; 1.19 in assay [5]; 0.571 in [6]; 0.55 in [7]. Besides, the composite z-score in assay [8] came to 1.01; in [9], 0.56; in assay [10], 0.304. The z-score in assay [4] is 0.406 (inactive).
